Source: PubChem BioAssay (Tox21)
Active and inactive are the calls of the source. A call without a number means that no potency is given here. The call rests on the fitted dose curve; in most records, active means well fitted curve in the direction sought with a large enough effect in the repeat runs; inconclusive means weak or mixed curves; inactive means flat fitted curve, though single readings scatter.

test: qHTS assay to test for compound auto fluorescence at 460 nm (blue) in HEK293 cell free culture (AID 720681); conditions: cell-free medium, autofluorescence 405/460 nm (blue); series mostly up to 91.3 µM; further: potency means the concentration at half of the fitted maximal effect
In short: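 Blue fluorescence (Ex 405/Em 460 nm, triamterene-equivalent) was read immediately after pin transfer of compound or DMSO into medium (DMEM, 10% FBS) without cells.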

| Compound | fluorescence, % of fluorescent control | Potency |
| --- | --- | --- |
| O=C(O)[C@H](O)[C@@H](O)[C@H](O[C@@H]1O[C@H](CO)[C@H](O)[C@H](O)[C@H]1O)[C@H](O)CO | -0.0747% [at 18.6 µM] (inactive) | – |
| Cc1c2ccccc2c(C)c2c1ccc1ccccc12 | – | inactive |
| NC[C@H]1O[C@H](O[C@H]2[C@H](O[C@@H]3O[C@H](CO)[C@@H](O)[C@H]3O)C(O)[C@H](N)C[C@@H]2N)[C@H](N)[C@@H](O)[C@@H]1O (stereo partly specified) | -0.0104% [at 18.6 µM] (inactive) | – |
| O=C(O)Cc1ccccc1Nc1c(Cl)cccc1Cl | – | inactive |
| CC(C)CCCCCOC(=O)CCS | – | inactive |
| COc1cc(/C=C/c2ccccc2)oc(=O)c1 | – | inactive |
| CCO[Si](OCC)(OCC)OCC | – | inactive |
| CCCCC(CC)COC(=O)CCCCC(=O)OCc1ccccc1 (stereo unspecified) | – | inactive |
| NC(=S)NC(N)=S | – | inactive |
| CC(=O)c1ccc(C(C)=O)cc1 | – | inactive |
| Cc1ccc(C(=O)O)cc1 | – | inactive |
| CCC(CC)(CC(=O)Nc1cccc(/C=C/c2nc(C3CCC3)cs2)c1)C(=O)O | – | inactive |
| CCOC(=O)NNc1ccc(N(CC)CC(C)O)nn1 (stereo unspecified) | – | inactive |
| C=CC(=O)Nc1cc2c(Nc3ccc(F)c(Cl)c3)ncnc2cc1OCCCN1CCOCC1 | – | inactive |
| CCN(CC)c1ccc2c(-c3ccc(S(=O)(=O)O)cc3S(=O)(=O)[O-])c3ccc(=[N+](CC)CC)cc-3oc2c1 | – | inactive |
| Cc1cccc2cccnc12 | – | inactive |
| c1ccsc1 | – | inactive |
| O=S(=O)(O)c1ccc(Nc2nc(Nc3ccc(/C=C/c4ccc(Nc5nc(Nc6ccc(S(=O)(=O)O)cc6)nc(N(CCO)CCO)n5)cc4S(=O)(=O)O)c(S(=O)(=O)O)c3)nc(N(CCO)CCO)n2)cc1 | – | 25.1 µM (active) |

| Compound | fluorescence, % of fluorescent control | Potency |
| --- | --- | --- |
| CC(C)=CCC1=C(O)c2ccccc2C(=O)C1=O | – | inactive |
| ClCCl | – | inactive |
| CCCCNS(=O)(=O)c1ccc(C)cc1 | – | inactive |
| CC(CO)Oc1ccccc1 (stereo unspecified) | – | inactive |
| C=C(CC)C(=O)c1ccc(OCC(=O)O)c(Cl)c1Cl | – | inactive |
| CCC(COC(=O)CCS)(COC(=O)CCS)COC(=O)CCS | – | inactive |
| O=C(O)c1cccc(C(F)(F)F)c1 | – | inactive |
| O=C(O)CCN(C1(C(=O)NO)CCCC1)S(=O)(=O)c1ccc(Oc2ccc(F)cc2)cc1 | – | inactive |
| Nc1ccc(C(=O)O)c(O)c1 | – | inactive |
| C[C@H]1NCc2cc(-c3ccc4c(=O)c(C(=O)O)cn(C5CC5)c4c3OC(F)F)ccc21 | – | inactive |
| O=C(Oc1ccccc1)Oc1ccccc1 | – | inactive |
| O=[N+]([O-])c1ccc(O)cc1C(F)(F)F | – | inactive |
| COC(=O)Nc1nc2ccc(C(=O)c3ccccc3)cc2[nH]1 | -0.0403% [at 18.6 µM] (inactive) | – |
| O=C(O)c1cc(=O)c2ccccc2o1 | – | inactive |
| CC1=Nc2ccccc2C1(C)C | – | inactive |
| CCCCCCCC/C=C\CCCCCCCCN | – | inactive |
| CCCCC(CC)CN1CN(CC(CC)CCCC)CC(C)(N)C1 (stereo unspecified) | -0.0323% [at 18.6 µM] (inactive) | – |

test: qHTS assay to test for compound auto fluorescence at 535 nm (green) in HEK293 cell free culture (AID 720682); conditions: cell-free medium, green autofluorescence 485/535 nm; series mostly up to 91.3 µM
In short: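 Using fluorescein as calibrant, autofluorescence was quantified at 485/535 nm in cell-free DMEM containing 10% FBS after pintool addition of compound or vehicle.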

| Compound | activity change | Potency |
| --- | --- | --- |
| O=C(O)[C@H](O)[C@@H](O)[C@H](O[C@@H]1O[C@H](CO)[C@H](O)[C@H](O)[C@H]1O)[C@H](O)CO | -0.0154% [at 18.6 µM, stronger effect = higher value] (inactive) | – |
| Cc1c2ccccc2c(C)c2c1ccc1ccccc12 | – | inactive |
| NC[C@H]1O[C@H](O[C@H]2[C@H](O[C@@H]3O[C@H](CO)[C@@H](O)[C@H]3O)C(O)[C@H](N)C[C@@H]2N)[C@H](N)[C@@H](O)[C@@H]1O (stereo partly specified) | -0.144% [at 18.6 µM, stronger effect = higher value] (inactive) | – |
| O=C(O)Cc1ccccc1Nc1c(Cl)cccc1Cl | – | inactive |
| CC(C)CCCCCOC(=O)CCS | – | inactive |
| COc1cc(/C=C/c2ccccc2)oc(=O)c1 | – | inactive |
| CCO[Si](OCC)(OCC)OCC | – | inactive |
| CCCCC(CC)COC(=O)CCCCC(=O)OCc1ccccc1 (stereo unspecified) | – | inactive |
| NC(=S)NC(N)=S | – | inactive |
| CC(=O)c1ccc(C(C)=O)cc1 | – | inactive |
| Cc1ccc(C(=O)O)cc1 | – | inactive |
| CCC(CC)(CC(=O)Nc1cccc(/C=C/c2nc(C3CCC3)cs2)c1)C(=O)O | – | inactive |
| CCOC(=O)NNc1ccc(N(CC)CC(C)O)nn1 (stereo unspecified) | – | inactive |
| C=CC(=O)Nc1cc2c(Nc3ccc(F)c(Cl)c3)ncnc2cc1OCCCN1CCOCC1 | – | inactive |
| CCN(CC)c1ccc2c(-c3ccc(S(=O)(=O)O)cc3S(=O)(=O)[O-])c3ccc(=[N+](CC)CC)cc-3oc2c1 | – | inactive |
| Cc1cccc2cccnc12 | – | inactive |
| c1ccsc1 | – | inactive |
| O=S(=O)(O)c1ccc(Nc2nc(Nc3ccc(/C=C/c4ccc(Nc5nc(Nc6ccc(S(=O)(=O)O)cc6)nc(N(CCO)CCO)n5)cc4S(=O)(=O)O)c(S(=O)(=O)O)c3)nc(N(CCO)CCO)n2)cc1 | – | inactive |

| Compound | activity change | Potency |
| --- | --- | --- |
| CC(C)(C)CC(C)(C)c1ccc(Nc2ccc(C(C)(C)CC(C)(C)C)cc2)cc1 | 0.0494% [at 3.72 µM, stronger effect = higher value] (inactive) | – |
| CC(C)=CCC1=C(O)c2ccccc2C(=O)C1=O | – | inactive |
| ClCCl | – | inactive |
| CCCCNS(=O)(=O)c1ccc(C)cc1 | – | inactive |
| CC(CO)Oc1ccccc1 (stereo unspecified) | – | inactive |
| C=C(CC)C(=O)c1ccc(OCC(=O)O)c(Cl)c1Cl | – | inactive |
| CCC(COC(=O)CCS)(COC(=O)CCS)COC(=O)CCS | – | inactive |
| O=C(O)c1cccc(C(F)(F)F)c1 | – | inactive |
| O=C(O)CCN(C1(C(=O)NO)CCCC1)S(=O)(=O)c1ccc(Oc2ccc(F)cc2)cc1 | – | inactive |
| Nc1ccc(C(=O)O)c(O)c1 | – | inactive |
| C[C@H]1NCc2cc(-c3ccc4c(=O)c(C(=O)O)cn(C5CC5)c4c3OC(F)F)ccc21 | – | inactive |
| O=C(Oc1ccccc1)Oc1ccccc1 | – | inactive |
| O=[N+]([O-])c1ccc(O)cc1C(F)(F)F | – | inactive |
| COC(=O)Nc1nc2ccc(C(=O)c3ccccc3)cc2[nH]1 | -0.0263% [at 18.6 µM, stronger effect = higher value] (inactive) | – |
| O=C(O)c1cc(=O)c2ccccc2o1 | – | inactive |
| CC1=Nc2ccccc2C1(C)C | – | inactive |
| CCCCCCCC/C=C\CCCCCCCCN | – | inactive |
| CCCCC(CC)CN1CN(CC(CC)CCCC)CC(C)(N)C1 (stereo unspecified) | 0.0339% [at 18.6 µM, stronger effect = higher value] (inactive) | – |
